The text below walks through data of PubChem BioAssay AID463173 (ICCB-Longwood Screening Facility, Harvard Medical School, 2010).

Hit rate of the full screen: of about 52,000 compounds, about 4,300 (8.3%) were called active. The entries come from a sample that favours actives as a whole. Unmarked numbers belong to inactive results. Rule as the data show it: active = survival mostly below about 52% (no sharp cut-off); inactive = mostly above about 56%.

The assay relates to DeltatarO mutant. Briefly: growth inhibition of S. aureus wild type versus tarO mutant, primary screen, teichoic acid synthesis inhibitors, RN4220, OD600 (AID 463173). To be noted: OD600, 18 h, active compounds read low, screened at 18.75 µg/mL (by protocol).
`CCn1cc(C2N3CC4(CC)CN2CC(CC)(C3)C4=O)c2ccccc21` (stereo not given): the survival is 73%. As for `CCC1CN(C(=O)NCc2cccc(OC)c2)c2cc(Cl)ccc2O1` (stereo not given), the survival is 43% (active). As to `CCOc1nc(NC(=O)NS(=O)(=O)Oc2ccccc2)nc(-c2ccccc2)n1`, the survival was 70%. The result for `CC1(C)N([O-])C2=C(CCCC2)[N+]1=O` reads 83%; that for `CCOc1ccc(NC(=O)CCNS(=O)(=O)c2ccc3c(c2)CCCC(=O)N3)cc1`, 66%; that for `O=C(COc1ccc(Br)cc1)N/N=C1\SCC(=O)N1c1ccc(F)cc1`, 95%.

Turning to `CC(C)C(c1nnnn1C(C)(C)C)N(Cc1cc2cc3c(cc2[nH]c1=O)OCCO3)C1CCCCC1` (stereo not given), the survival was 109%. For `Cc1ccc(C)c(N2CCN(CCCNC(=O)c3cnn(-c4cccc(Cl)c4)c3C3CCN(C(=O)OC(C)(C)C)CC3)CC2)c1`, the survival was 52% (active). For the compound `COc1ccc(OC)c(C2CC(=O)Nc3c2c(=O)n(C)c2ncnn32)c1` (stereo not given), the survival is 166%.

On to `Cc1ccc(NC(=O)CCS(=O)(=O)c2cccc3nonc23)cc1Cl`, for which the survival is 71%. Take `O=C(Nc1cccc(F)c1)C1CCN(c2nc3ccccc3nc2C(F)(F)F)CC1`: the survival is 83%. As to `Cc1cc(C)cc(-n2c(C)cc(C(=O)C(=O)Nc3ccccc3F)c2C)c1`, the survival was 99%. Turning to `COc1ccc(CNC(=O)C2CCN(S(=O)(=O)c3ccc4nc5c(c(C(=O)O)c4c3)CCCC5)CC2)cc1`, the survival was 99%. As to `CCn1cc(/C=C(\NC(=O)c2ccc(OC)cc2)C(=O)NCCCn2ccnc2)c2ccccc21`, the survival was 108%. With `COc1ccc(CNC(=O)C(OC(=O)c2ccc(Cl)nc2)c2ccccn2)cc1` (stereo not given), the survival was 104%. `CCOC(=O)c1c(Nc2ccc(F)cc2)nnc(-c2ccccc2)c1-c1ccccc1`: the survival is -3% (active). For the compound `COc1ccc(S(=O)(=O)Nc2cc(-c3cn4ccccc4n3)ccc2C)cc1`, the survival is 102%. For the compound `O=c1[nH]c(=O)n(C2CCCCC2)c(O)c1C1=Nc2ccccc2SC(c2ccccc2)C1` (stereo not given), the survival was 93%. For `CCNC(=O)c1c(NC(=O)Cc2coc3ccc(CC)cc23)sc2c1CCCC2`, the survival was 79%. As for `COc1ccc(OC)c(NC(=O)/C=C/c2ccc(C)o2)c1`, the survival was 40% (active). As for `CN(C)c1cccc(C(=O)Nc2nc3ccc(S(=O)(=O)NC(C)(C)C)cc3s2)c1`, the survival was 47% (active). Regarding `O=S(=O)(NCCc1nnc2ccc(SCc3c(F)cccc3Cl)nn12)c1ccccc1`, the survival is 58%. Turning to `CCn1c(C)c(C)c2cc(C(=O)NCc3ccc(F)cc3)ccc21`, the survival was 90%. Regarding `COc1ccc(-c2noc(CC(=O)Nc3ccc(Br)cc3C)n2)cc1`, the survival is 59%. The result for `CCc1ccc(C(=O)c2cnc3ccc(F)cc3c2S(=O)(=O)c2ccccc2)cc1` reads 123%; that for `O=S(=O)(c1ccc(F)cc1)N(Cc1nc(-c2ccccc2)no1)C1CCCCC1`, 45% (active). Regarding `CCOC(=O)C1=C(c2ccccc2)OC(N)=C(C#N)C1c1ccncc1` (stereo not given), the survival was 87%. Consider `CC(C)c1ccc(C2=CC(c3ccc(C(C)C)cc3)n3nnnc3N2)cc1` (stereo not given), for which the survival was 67%.

Take `Cc1nn(-c2ccc(N3CCCC3)nn2)c(C)c1CCC(=O)Nc1ccc(F)c(Cl)c1`: the survival was 68%. With `CCCCN(C)CCNC(=O)C1CCN(c2nc3ccc(CC)cc3s2)CC1`, the survival is 45%. On to `Cn1c(SCC(N)=O)nnc1-c1ccc(S(=O)(=O)N2CCCC2)cc1`, for which the survival is 79%. The result for `CC(C)=NNS(=O)(=O)c1ccc(N2CCCC2=O)cc1` reads 71%. As for `CCC(C(=O)Nc1cc(F)ccc1F)n1nc(-c2cc(C)ccc2C)ccc1=O` (stereo not given), the survival is 38% (active). The result for `CC(C)CC(C(N)=O)N1C(=O)c2ccccc2C1=O` (stereo not given) reads 84%; that for `COc1ccccc1OCCn1c(NC(=O)c2ccccc2Cl)nc2ccccc21`, -3% (active). For the compound `COc1cccc(NC(=O)c2cc3c(=O)n(Cc4cccnc4)ccc3nc2C)c1`, the survival was 101%. `Cc1csc2nc(COc3ccc(NC(=O)C(C)C)cc3)cc(=O)n12`: the survival is 98%. In the case of `COc1ccc(NC(=O)NC(C)c2c(-n3cccc3)sc3c2CCN(C)C3)c(OC)c1` (stereo not given), the survival was 70%. For the compound `Clc1ccc(NCc2nc3ccccc3n2CCOc2ccccc2)cc1`, the survival is 50%. The figure for `Cc1cc(C)c2c(-n3cccc3)c(C(=O)NCC(C)c3ccccc3)sc2n1` (stereo not given) is 86%; for `COc1ccc(-c2nc(SCC(=O)NC3CCCC3)c(-c3ccc(C)cc3)[nH]2)cc1OC` it is 57%. Take `COc1ccc(N(Cc2cccs2)C(=O)COc2cc(C)c(Cl)c(C)c2)cc1`: the survival is 65%. `CCN1CCN(c2cc(C)c3cc(NC(=O)c4cc(Br)ccc4Cl)ccc3n2)CC1`: the survival is 32% (active). On to `CCc1sc(Nc2cccc(Cl)c2)nc1-c1cc2cccc(OC)c2oc1=O`, for which the survival is 90%.

In the case of `Cc1ccc(NC(=O)CCN2C(=O)c3ccccc3Sc3ncccc32)c(Cl)c1`, the survival is 74%.

As for `Clc1ccc(-c2noc3ncnc(NC4CCCCC4)c23)cc1`, the survival is 21% (active). Consider `Cc1cccc(NC(=O)CSc2ccc(-c3ccccn3)nn2)c1`, for which the survival is 103%. As to `CCOc1ccc(C(=O)c2cn(CC(=O)Nc3ccc(F)c(F)c3)c3cc4c(cc3c2=O)OCCO4)cc1`, the survival was 130%.

Take `CCOc1ccccc1N1CC(c2nc3ccccc3n2CCOc2ccc(C(C)(C)C)cc2)CC1=O` (stereo not given): the survival is 62%. The result for `CCOc1ccc(-c2nn(-c3ccc(F)cc3)c3c2cnc2ccc(F)cc23)cc1` reads 81%; that for `CC1CCN(S(=O)(=O)c2cccc(C(=O)N(C)C3(C)CCS(=O)(=O)C3)c2)CC1` (stereo not given), 75%; that for `O=C(NCc1ccc2c(c1)CCN2C(=O)c1ccccc1)c1cc2ccccc2[nH]1`, 6% (active). The result for `Oc1c(C(c2ccccc2F)N2CCN(c3ccccc3F)CC2)sc2nc(-c3ccco3)nn12` (stereo not given) reads 87%. The figure for `Cc1nc2c(C(=O)NCCc3ccccc3)cnn2c(C)c1Cc1c(F)cccc1Cl` is 79%; for `CCc1ccc(NC(=O)C(Cc2ccccc2)NS(=O)(=O)c2ccc3c(c2)c(=O)n(C)c(=O)n3C)cc1` (stereo not given) it is 45% (active); for `COc1ccc(Cn2c(=O)c3ccccc3n3c(-c4ccc(C)cc4)nnc23)cc1` it is 90%.

With `Cc1ccc(CNC(=O)CSc2ncc(S(=O)(=O)c3ccc(C)c(Cl)c3)c(=O)[nH]2)cc1`, the survival was 77%. As to `CN(C)c1ccc(/C=C/C=c2\sc3nc4ccccc4n3c2=O)cc1`, the survival was 102%. For the compound `Cc1nc(-n2nc(C)c(CCC(C)C)c2C)sc1C(=O)Nc1ccc(Br)cc1`, the survival is 50%.

Consider `COCCN1C(=O)C(=O)/C(=C(/O)c2ccccc2)C1c1ccccc1` (stereo not given), for which the survival was 102%.

On to `Fc1ccccc1Nc1c2c(nc3ccccc13)CCC2`, for which the survival was 95%. The result for `Cc1ccc(C(=O)Nc2ccc3nc(N4CCCCC4)cc(C)c3c2)cc1F` reads 55%. The figure for `c1ccc(N2CCN(c3ncnc4c3nc3n4CCCCC3)CC2)cc1` is 89%. Regarding `CC(C)NC(=O)CSc1nnc(Cc2ccccc2)n1Cc1ccco1`, the survival is 40% (active).

On to `Cc1ccccc1N(C)S(=O)(=O)c1nnc(NC(=O)c2ccco2)s1`, for which the survival was 94%. In the case of `COc1ccc(S(=O)(=O)c2c(Nc3c(C)cccc3C)sc(C(=O)c3ccc(F)cc3)c2N)cc1`, the survival was 98%. With `Cc1ccc2nc(NC(=O)c3ccc(S(=O)(=O)N4CCCc5ccccc54)cc3)sc2c1`, the survival was 144%. On to `CC(=O)O/N=C1/CC(C)(C)Cc2onc(C)c21`, for which the survival was 76%.

Regarding `CCc1ccccc1NC(=O)Cn1nc(C(F)(F)F)c2c1CCC2`, the survival is 75%. Turning to `CCc1ccc(CNC(=O)Cc2ccc(NC(=O)N3CCSc4ncccc43)cc2)cc1`, the survival was 94%. On to `CSc1ccc(CCNC(=O)CCCn2nc(C)c3sc4ccccc4c3c2=O)cc1`, for which the survival is 76%. Turning to `CCC(C)NC(=O)CCC(=O)N1Cc2ccccc2Oc2ncccc21` (stereo not given), the survival is 117%. Take `Cc1ccc(CN2C(=O)SC(Nc3ccccc3)C2=O)cc1` (stereo not given): the survival was 40% (active). On to `CCOc1ccc(CCNC(=O)CCn2c(=O)c3cccn3c3ccc(F)cc32)cc1`, for which the survival is 50%. `COc1ccc(-c2cc(C(F)(F)F)nc(SCC(=O)NCc3ccc(Cl)cc3)n2)cc1`: the survival was 62%. As to `CCC(C(=O)NCc1ccccc1OC)n1nc(C)n2c(cc3sccc32)c1=O` (stereo not given), the survival is 82%. Take `Cc1cc(N2CCN(C)CC2)nc2ccc(NC(=O)Nc3ccc(Cl)cc3)cc12`: the survival is 72%. The result for `COc1cc2cc(C)c(SCC(=O)N3CCN(C(=O)c4ccco4)CC3)nc2cc1OC` reads 73%; that for `CCn1c(C(=O)NCCc2ccc(S(N)(=O)=O)cc2)cc2sc(Cl)cc21`, 71%; that for `CCOC(=O)c1ccc(CN(Cc2ccc(F)cc2)S(=O)(=O)c2ccc(F)cc2)cc1`, 87%. Consider `O=C1CN(C(=O)c2ccc(S(=O)(=O)N3CCCCC3)cc2)C(c2ccc(F)cc2)c2cc(Br)ccc2N1` (stereo not given), for which the survival was 77%. Turning to `COc1ccc(Cn2nnc3c(=O)[nH]c(C4CCCN(C(=O)c5ccc(C)cc5)C4)nc32)cc1` (stereo not given), the survival is 107%. In the case of `Nc1c(C(=O)Nc2ccc(C(=O)O)cc2)sc2nc3c(cc12)CCCC3`, the survival is 42% (active). As for `Cc1ccc(C2=Nc3ccccc3N(CC(=O)Nc3cccc(F)c3)C(=O)C2)cc1C`, the survival is 79%. Consider `O=C(CSc1nc2c([nH]c3ccccc32)c(=O)n1-c1cccc(Cl)c1)c1ccccc1`, for which the survival is 47% (active). In the case of `O=c1n(Cc2ccc(Cl)cc2)c2ccccc2c2nc(-c3ccccc3)nn12`, the survival was 95%.

For `Fc1ccc2ncc3c(-c4ccccc4)n[nH]c3c2c1`, the survival was 83%. For `CC(C)c1ccc2c(c1)NC(c1ccc(F)cc1)=NC(c1cccs1)=N2`, the survival was 45% (active). On to `O=C(Nc1ccccn1)C(=NO)C(=O)Nc1ccccn1`, for which the survival is 98%. As for `Cc1ccccc1OCC(=O)Nc1ccc(S(=O)(=O)Nc2ncccn2)cc1`, the survival is 133%. `Cc1ncc(CO)c2c1Oc1nc(-c3ccc(Cl)cc3)nc(SCC(=O)N3CCCCC3)c1C2`: the survival is 48% (active).

Turning to `CCCCCOC(=O)CSc1nc2sc3c(c2c(=O)n1Cc1ccccc1)CC(C)(CC)OC3` (stereo not given), the survival is 46% (active).

Regarding `CC1=C(C(=O)Nc2ccccc2)C(c2cccn2C)n2ncnc2N1` (stereo not given), the survival is 95%. As to `Cc1cccc(-c2nc(N3CCN(c4ccc(F)cc4)CC3)c3ccccc3n2)c1`, the survival is 54%.

`Cc1ccc(CNC(=O)C2CCCN(Cc3nc(-c4cccc(C)c4)oc3C)C2)cc1` (stereo not given): the survival is 41%.

As for `COc1ccc(NCc2cccn2-c2nnc(N3CCOCC3)s2)c(OC)c1`, the survival is 78%. With `O=C(Nc1ccc(-c2cc(C(F)(F)F)nn2-c2ccccc2)cc1)c1cccc(F)c1`, the survival is 26% (active). For the compound `Cc1ccc(Cl)cc1-n1ncc2c(N3CCC(C)CC3)ncnc21`, the survival is 128%.

For `CCN(CC)c1ccc(C=C2C(=O)c3ccccc3C2=O)c(O)c1`, the survival is 74%. In the case of `CCOc1ccc(/C=C/C(=O)NCc2ccco2)cc1OC`, the survival is 83%.
